# The supplement of paper PMC8728848
# The sample as a whole holds a higher share of the strongest signals than the screen did.
# B1: Epa3to1 (Candida glabrata) (protein)
# chain: MGSSHHHHHHSSGLVPRGSHMKRELSSQNPFGYPIGCSPQDVAIIPGLTMELYSYPIVSGTPPNCYDASYVDPEYPRTGYLKRKMVGKSTGVTGNLNYKYSVEKACMVKYGNLPAGYNYNEPLTVSNFTMILYGYFKAQTTGLHTFFVNADDLLYINFGAGNAFDCCKREDSKTKLGEYVAYDIWHVDSSKNKVSLFLEKDLYYPIRMFFNNREYDSSLDLSFSVNGATDQISDFSGYLYSVPDQPDTCPAHIGYDTTCR
# Legend:
# Assay in all cases: glycan array binding signal (z-score within array); higher = stronger binding
# Settings in all cases: glycan notation: IUPAC condensed, linker removed
# [1] = molecular target: Gal(b1-4)GlcNAc(b1-2)[Gal(b1-4)GlcNAc(b1-4)]Man(a1-3)[GlcNAc(b1-4)][Gal(b1-4)GlcNAc(b1-2)Man(a1-6)]Man(b1-4)GlcNAc(b1-4)GlcNAc
# Method in brief: (§1)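 Columns mapping to the same glycan were averaged after glycan names were converted to IUPAC-condensed notation. The data come from 3228 arrays in the Consortium for Functional Glycomics database, limited to those with an available protein sequence. Binding is reported as a within-array Z-score averaged across arrays of one protein sequence and across linkers.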
# [2] = molecular target: Gal(b1-4)GlcNAc(b1-2)[Gal(b1-4)GlcNAc(b1-6)]Man(a1-6)[Gal(b1-4)GlcNAc(b1-2)Man(a1-3)]Man(b1-4)GlcNAc(b1-4)[Fuc(a1-6)]GlcNAc
# Method in brief: as §1
# [3] = molecular target: Gal(b1-4)GlcNAc(b1-3)Gal(b1-4)GlcNAc(b1-2)[Gal(b1-4)GlcNAc(b1-3)Gal(b1-4)GlcNAc(b1-6)]Man(a1-6)[Gal(b1-4)GlcNAc(b1-3)Gal(b1-4)GlcNAc(b1-2)Man(a1-3)]Man(b1-4)GlcNAc(b1-4)GlcNAc
# Method in brief: as §1
# [4] = molecular target: Gal(b1-4)GlcNAc(b1-3)Gal(b1-4)GlcNAc(b1-3)Gal(b1-4)GlcNAc(b1-3)Gal(b1-4)GlcNAc(b1-2)Man(a1-3)[Gal(b1-4)GlcNAc(b1-3)Gal(b1-4)GlcNAc(b1-3)Gal(b1-4)GlcNAc(b1-3)Gal(b1-4)GlcNAc(b1-2)Man(a1-6)]Man(b1-4)GlcNAc(b1-4)GlcNAc
# Method in brief: as §1
# [5] = molecular target: Gal(b1-4)GlcNAc(b1-3)[Fuc(a1-3)GlcNAc(b1-6)]Gal(b1-4)Glc
# Method in brief: as §1
# [6] = molecular target: Gal(b1-4)GlcNAc(b1-6)Gal(b1-4)GlcNAc
# Method in brief: as §1
# Gal3S6S(b1-4)GlcNAc = molecular target: Gal3S6S(b1-4)GlcNAc
# Method in brief: as §1
# Gal6S(b1-3)GlcNAc6S = molecular target: Gal6S(b1-3)GlcNAc6S
# Method in brief: as §1
# Gal6S(b1-4)Glc6S = molecular target: Gal6S(b1-4)Glc6S
# Method in brief: as §1
# Gal6S(b1-4)GlcNAc6S = molecular target: Gal6S(b1-4)GlcNAc6S
# Method in brief: as §1
# GalNAc(b1-3)Gal = molecular target: GalNAc(b1-3)Gal
# Method in brief: as §1
# GlcA(b1-6)Gal = molecular target: GlcA(b1-6)Gal
# Method in brief: as §1
# [7] = molecular target: GlcNAc(a1-4)Gal(b1-3)GlcNAc
# Method in brief: as §1
# [8] = molecular target: GlcNAc(a1-4)Gal(b1-4)GlcNAc
# Method in brief: as §1
# [9] = molecular target: GlcNAc(a1-4)Gal(b1-4)GlcNAc(b1-3)Gal(b1-4)[Fuc(a1-3)]GlcNAc(b1-3)Gal(b1-4)[Fuc(a1-3)]GlcNAc
# Method in brief: as §1
# [10] = molecular target: GlcNAc(b1-2)[GlcNAc(b1-6)]Man(a1-6)[GlcNAc(b1-2)Man(a1-3)]Man(b1-4)GlcNAc(b1-4)GlcNAc
# Method in brief: as §1
# GlcNAc(b1-3)Fuc = molecular target: GlcNAc(b1-3)Fuc
# Method in brief: as §1
# [11] = molecular target: GlcNAc(b1-3)Gal(b1-4)GlcNAc(b1-3)GalNAc
# Method in brief: as §1
# [12] = molecular target: GlcNAc(b1-4)GlcNAc(b1-4)GlcNAc(b1-4)GlcNAc(b1-4)GlcNAc
# Method in brief: as §1
# [13] = molecular target: Neu5Ac(a2-3)Gal(b1-4)GlcNAc(b1-6)[Neu5Ac(a2-3)Gal(b1-3)]GalNAc
# Method in brief: as §1
# [14] = molecular target: Neu5Ac(a2-3)Gal(b1-4)GlcNAc6S
# Method in brief: as §1
# [15] = molecular target: Neu5Ac(a2-3)[GalNAc(b1-4)]Gal(b1-4)GlcNAc
# Method in brief: as §1
# [16] = molecular target: Neu5Ac(a2-6)Gal(b1-4)GlcNAc(b1-2)Man
# Method in brief: as §1
# [17] = molecular target: Neu5Ac(a2-6)Gal(b1-4)GlcNAc(b1-3)Gal(b1-3)GlcNAc
# Method in brief: as §1
# [18] = molecular target: Neu5Ac(a2-6)Gal(b1-4)GlcNAc(b1-3)Gal(b1-4)GlcNAc(b1-3)Gal(b1-4)GlcNAc(b1-2)Man(a1-3)[Neu5Ac(a2-6)Gal(b1-4)GlcNAc(b1-3)Gal(b1-4)GlcNAc(b1-3)Gal(b1-4)GlcNAc(b1-2)Man(a1-6)]GalNAc
# Method in brief: as §1
# [19] = molecular target: Neu5Ac(a2-6)GalNAc(b1-4)GlcNAc6S
# Method in brief: as §1
# [20] = molecular target: Neu5Ac(a2-8)Neu5Ac(a2-8)Neu5Ac(a2-3)Gal(b1-4)Glc
# Method in brief: as §1
binder,measurement,setting,value
B1,glycan array binding signal (z-score),[1],0.229
same,glycan array binding signal (z-score),[2],0.071
same,glycan array binding signal (z-score),[3],7.55
same,glycan array binding signal (z-score),[4],-0.05
same,glycan array binding signal (z-score),[5],2.39
same,glycan array binding signal (z-score),[6],0.054
same,glycan array binding signal (z-score),Gal3S6S(b1-4)GlcNAc,0.487
same,glycan array binding signal (z-score),Gal6S(b1-3)GlcNAc6S,4.12
same,glycan array binding signal (z-score),Gal6S(b1-4)Glc6S,6.81
same,glycan array binding signal (z-score),Gal6S(b1-4)GlcNAc6S,9.56
same,glycan array binding signal (z-score),GalNAc(b1-3)Gal,0.105
same,glycan array binding signal (z-score),GlcA(b1-6)Gal,0.35
same,glycan array binding signal (z-score),[7],-0.807
same,glycan array binding signal (z-score),[8],-0.345
same,glycan array binding signal (z-score),[9],-0.037
same,glycan array binding signal (z-score),[10],-0.435
same,glycan array binding signal (z-score),GlcNAc(b1-3)Fuc,-0.291
same,glycan array binding signal (z-score),[11],0.229
same,glycan array binding signal (z-score),[12],4.95
same,glycan array binding signal (z-score),[13],-0.382
same,glycan array binding signal (z-score),[14],-0.83
same,glycan array binding signal (z-score),[15],-0.706
same,glycan array binding signal (z-score),[16],-0.272
same,glycan array binding signal (z-score),[17],4.57
same,glycan array binding signal (z-score),[18],0.07
same,glycan array binding signal (z-score),[19],-0.365
same,glycan array binding signal (z-score),[20],0.154
